High-throughput results (PubChem BioAssay)
Most compounds without a hit are left out; they make up all but 9% or so of the library.
IMPase inh: membrane-permeable compound that blocks inositol monophosphatase. inhibition (IP1 accumulation), % at 46.1 µM. 120,000 tested, under 10 active. CHO-M1 cells, IP1 accumulation, HTRF TR-FRET ratio. P97697; active = well fitted curve in the direction sought with a large enough effect in the signal ratio, not every such curve was filed as active; inconclusive = small, poorly fitted or top-dose-only effect, or a change in a side signal; inactive = no such curve, though single readings can be large or run the other way; the % refers to the signal ratio;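 also: cells stimulated with carbachol in lithium chloride buffer; plate controls were DMSO basal wells for no effect and reference inhibitor wells for full effect; higher means more IMPase inhibition seen as more IP1 and lower FRET ratio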
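CHO-M1, 2000 cells/well, cultured 16–30 h; cpd up to 46 uM; carbachol (50 uM solution, stimulation buffer w/ 50 mM LiCl, pH 7.4), 30 min 37C; IP-One TR-FRET, 10 min RT; Ex 320/Em 665, 620; Hill-fit AC50.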
HPGD block: blocks human HPGD enzyme activity; hit rate 4.3% among 150,000; Potency, µM, inactives show at the top dose activity change, negative = inhibition, actives largely listed as inhibitors; AID 894; P15428; purified HPGD, NADH fluorescence kinetic, PGE2 substrate; also: potency is read from the fitted curve at half-maximal effect
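NADH formation kinetics: reaction with 30 uM PGE2 and 1 mM NAD+ (final), 20 nM enzyme, Tris-HCl pH 8 with Tween 20, after 15 min compound preincubation at room temperature. Fluorescence change, last versus first of five reads.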
ALDH1A1 inh: inhibitors of human aldehyde dehydrogenase 1A1; Potency, µM (doses to about 75.3 µM), without a hit: top-dose activity, negative = inhibition, actives largely listed as inhibitors; P00352; Purified ALDH1A1, NADH fluorescence, propionaldehyde substrate; hit rate 7.3% among 220,000;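 also: potency is read from the fitted curve at half-maximal effect; plate controls were no enzyme wells and a reference inhibitor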
Target sequence (P00352 whole entry, looked up): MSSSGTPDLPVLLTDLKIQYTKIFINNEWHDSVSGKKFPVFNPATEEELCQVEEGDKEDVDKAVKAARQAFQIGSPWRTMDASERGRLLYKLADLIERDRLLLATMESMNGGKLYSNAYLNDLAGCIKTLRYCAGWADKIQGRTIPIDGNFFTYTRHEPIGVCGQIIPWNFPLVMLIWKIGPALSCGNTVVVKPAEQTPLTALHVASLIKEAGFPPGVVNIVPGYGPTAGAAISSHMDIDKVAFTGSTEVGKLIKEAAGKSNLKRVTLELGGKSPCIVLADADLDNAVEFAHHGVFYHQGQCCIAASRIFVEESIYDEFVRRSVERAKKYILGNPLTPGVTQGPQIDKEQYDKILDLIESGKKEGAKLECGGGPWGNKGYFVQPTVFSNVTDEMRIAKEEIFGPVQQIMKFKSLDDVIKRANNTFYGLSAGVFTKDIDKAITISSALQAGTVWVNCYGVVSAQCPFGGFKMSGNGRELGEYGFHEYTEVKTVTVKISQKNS
Starred values were filed as active, the others as inactive; ? = inconclusive; · = no result shown; [ ] = another dose, or the depositor's remark. Unless noted, calls follow the shape of the dose curve; as a rule, active = well fitted inhibition curve with a large enough effect (not every such curve was filed as active); inconclusive = small, poorly fitted or top-dose-only effect, or another doubt; inactive = no such curve, though single readings can be large or run the other way. Unless noted, % is scaled to controls: 0 for no effect and ±100 for the full control effect.

SMILES	IMPase inh	HPGD block	ALDH1A1 inh
COc1cccc(C(=O)N2CCN=C2SC)c1	·	·	8%
Cc1ccccc1OCC(=O)N/N=C/c1ccc(Sc2nc3ccccc3s2)o1	12	-18%	-5%
Cn1c(=O)c2c(nc(CN3CCN(C(=O)c4ccco4)CC3)n2Cc2cccc(Cl)c2)n(C)c1=O	3	-2%	14µM*
CC(C)(C)N1C(=O)c2ccc(C(=O)O)cc2C1=O	6	-19%	11%
N=c1n(CCO)c2ccccc2n1Cc1ccccc1F	5	·	·
Cc1cc(C)cc(-n2c(SC(C)C(=O)NCc3ccc4c(c3)OCO4)nc3ccccc3c2=O)c1 (stereo unspecified)	7	0%	15%
O=C(NC(=S)Nc1ccc(N2CCOCC2)c(Cl)c1)c1cccs1	·	·	-88%
CN1CCC(N(C)C(=O)c2sc3cc(F)ccc3c2Cl)CC1	·	·	9%
O=C(c1cn(CC(=O)N2CCCC2)c2ccccc12)C1CCCCC1	8	·	3%
CN1C(=O)C(O)(CC(=O)/C=C/c2ccco2)c2cc(Br)ccc21 (stereo unspecified)	·	·	24µM*
CCN1C(=O)[C@H]2[C@H]3[C@H](O)[C@H](O)C/C(=N/O[C@@H](C)CN4CCCCc5nc(C)c(C)cc54)[C@@H]3CC[C@@H]2C1=O	·	·	-1%[13.5 µM]
COC(=O)c1ccc2c(c1)S(=O)(=O)NC(=NCc1ccco1)S2	5	14µM*	-13%
O=C(NCc1cccs1)C1CC1	·	·	-4%
COCCOC(=O)C1=C(C)NC(=O)NC1c1ccc(-c2cc(Cl)ccc2Cl)o1 (stereo unspecified)	·	·	3.2µM*
CCN(CC)c1ccc(/C=N/NC(=O)C(O)(c2ccccc2)c2ccccc2)o1	·	?	-15%
CCc1ccccc1S(=O)(=O)Cc1ccc(C(=O)NCc2cccs2)o1	·	·	5%
Cc1c(C(=O)N2CCOCC2)oc2c1C(=O)CC(C)(C)C2	4	-8%	-12%
CCOc1ccc(CC2CC(=O)NC2=O)cc1 (stereo unspecified)	-1	-4%	-6%
Cc1cc(OCC(=O)Nc2ccccc2F)nc(C(C)C)n1	13	1%	5%
COc1cc(C(=S)N2CCN(c3cccc(Cl)c3)CC2)ccc1O	·	·	3.5µM*
CCCCn1c(CCn2nc(C)c(Br)c2C)n[nH]c1=S	7	22µM*	-10%
COc1cccc(/C=C(/C#N)c2ccc(Cl)cc2)c1OCc1cccc(C(=O)O)c1	·	·	-8%
O=C(Oc1ccc2c(c1)OCO2)c1cc2c(s1)CCC2	7	22µM*	-14%
COc1cc(/C=N/n2cnnc2)ccc1OS(=O)(=O)c1ccccc1[N+](=O)[O-]	·	-20%	-12%
Cc1c(NC(=O)c2sc3ccccc3c2Cl)cccc1-c1nc2ccccc2o1	-2	·	·
SMILES	IMPase inh	HPGD block	ALDH1A1 inh
CC(C)(C)C(=O)c1sc2nc(-c3cccs3)cc(C(F)(F)F)c2c1N	-11	?	?
Cc1ccc2c(c1)sc[n+]2Cc1ccccc1	6	20µM*	?
Cc1cc(C)nc(NS(=O)(=O)c2ccc(NC(=O)c3ccc(S(=O)(=O)N4CC(C)OC(C)C4)cc3)cc2)n1 (stereo unspecified)	4	-13%	-4%
C/C(=N\Nc1ccc(Cl)cc1)c1c(O)cc(C)oc1=O	·	·	7.9µM*
Cc1c(C(=O)N2CCCCC2)nnn1-c1nonc1N	3	16µM*	7.9µM*
COc1cc(OC)cc(-c2nnc(SCC(=O)N3CCCc4ccccc43)o2)c1	12	?	?
COc1ccccc1NC(=O)CSc1ccc2nnc(-c3cccnc3)n2n1	-10	-11%	17%
CC1(C)Cc2c(c(=S)nc(-c3ccccc3)n2CCO)CO1	11	35µM*	25µM*
Cc1ccc(S(=O)(=O)NNC(=O)c2cnn(-c3ccccc3)c2-n2cccc2)cc1	7	-5%	0.18µM*
Cn1cccc1C(=O)N1CCC2(CCCN(c3ccc(-c4ccccc4)cc3)C2)CC1	·	-15%	?
COC(=O)c1cc(C(=O)OC)cc(N2C(=O)CC(Sc3nc(C)cc(C)n3)C2=O)c1 (stereo unspecified)	2	-9%	13µM*
CC1(C)C(=O)NCCN1C(=O)CCCC(=O)O	·	·	2%
C=C(C)c1cccc(C(C)(C)NC(=O)N(Cc2ccccc2)Cc2ccco2)c1	0	-11%	-5%
O=C(O)c1ccc(N/N=C/c2ccc(F)c(F)c2)cc1	2	-22%	-5%
C[C@@H](C(=O)Nc1ccc2ccccc2c1)[C@H]1C[C@]1(C)[C@H](NS(=O)(=O)c1ccc2ccccc2c1)c1ccccc1	·	-30%	-3%
Oc1ccc(/C=N/n2c(-c3ccco3)csc2=Nc2cccnc2)c(O)c1	·	-14%	-5%
CCc1cccc2c(C(=S)N3CCOCC3)c[nH]c12	·	·	-1%
CCOc1cc(C(=O)Nc2ccc(-c3nc4cc(Cl)ccc4o3)cc2)cc(OCC)c1OCC	-9	·	·
COc1cc(-c2cc(=O)c3ccccc3o2)ccc1O	-3	35µM*	-4%
COC(=O)c1cc(OC)c(OC)cc1NC(=O)Nc1cccc(C(C)=O)c1	·	·	-8%
Cc1ccc(NC(=O)COc2cccnc2[N+](=O)[O-])cc1S(=O)(=O)N1CCCCC1	11	-10%	?
COc1ccc(-n2c(C)cc(/C=C3\C(=O)NN(c4ccccc4)C3=O)c2C)cc1	?	-10%	?
O=[N+]([O-])c1ccc(O)c(NC(=S)Nc2ccccc2)c1	13	?	22µM*
COc1cccc(NC(=O)N2CCC(n3nnc4ccccc43)CC2)c1	·	·	2%
COc1cccc(C(=O)N2c3ccccc3Sc3ccccc32)c1	3	14µM*	3%
SMILES	IMPase inh	HPGD block	ALDH1A1 inh
CCOC(=O)c1nc2sc(C)c(C)c2c(=O)[nH]1	-10	?	?
COc1cc(NC(=S)Nc2cccc(Cl)c2Cl)c(OC)cc1Cl	-8	·	-5%
COC(=O)C(Cc1c[nH]c2ccccc12)NC(=O)COc1cccc(C)c1 (stereo unspecified)	0	·	·
CO[C@H]1COC(=O)C/C=C\[C@@H](C)COC(=O)[C@H]2CCCN2C(=O)C/C=C\[C@H]1C	·	·	8%[13.5 µM]
CCc1sc(/C=C(/C#N)C(N)=S)cc1[N+](=O)[O-]	·	·	2.2µM*
CC(=O)Nc1ccc(NC(=O)C2CCN(C(=O)c3cccs3)CC2)cc1	·	·	13µM*
CCOC(=O)c1cc(-c2ccccc2)nn1-c1ccccn1	13	-20%	13µM*
O=C1CC(N2CCOCC2)C(=O)N1c1ccc2c(c1)OCO2 (stereo unspecified)	-2	-9%	?
COc1ccc(Nc2c3c(c(C#N)c4nc5ccccc5n24)CCC3)cc1	7	1.3µM*	?
c1ccc(-c2n[nH]c3c2CCC3)cc1	4	-13%	9%
C=CCN(C(=O)c1cccc(S(=O)(=O)N2CCN(C)CC2)c1)c1nc(-c2ccccc2)cs1	6	-21%	-15%
CN(Cc1ccco1)c1ncnc2ccc(-c3ccccc3C(F)(F)F)cc12	·	·	-9%
CCO[C@H]1OC(C(=O)N2CCCCCCC2)=C[C@@H](c2coc3ccccc3c2=O)[C@@H]1CCCO	·	·	8%
CN(C)c1cc[n+](/C(C(=S)Nc2ccc(SC(F)F)cc2)=C(/[O-])c2ccccc2)cc1	·	·	-2%
CC(=O)N1CCC2(CC1)CN(c1ccccc1)C2	·	-7%	16µM*
CC(C)(C)NC(=O)CSc1ncnc2c1nnn2Cc1ccccc1Cl	-7	32µM*	?
COc1ccc(S(=O)(=O)NCC2CCCN(C(=O)C=C(C)C)C2)cc1 (stereo unspecified)	·	·	4.5µM*
